This is a sample that favours compounds with a hit; in the whole collection about 10% have one here.
KB-V1 cytotox – KB-V1 MDR subline cytotoxicity; KB-V1 MDR cells viability, CellTiter-Glo, 72 h; Potency, µM (highest dose often 46.1 µM), hits mostly cytotoxic; actives 3.4% (n = 400,000); further: on the % scale 0 is the no-effect control and ±100 the full control effect; nearly all actives have a fitted effect of over 60% in size
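KB-V1 MDR subline cells in DMEM (phenol-red free, 10% FBS) exposed to compounds in qHTS concentration series for 72 h at 37 degrees C. Viability read by CellTiter-Glo luminescence; concentration-effect curves fitted after normalization and correction.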
SW480 rerep – DNA re-replication induction in SW480 cells; SW480 DNA re-replication, Hoechst DNA content imaging, 48 h; Potency, µM (highest dose often 46.1 µM), for the others: top-dose re-replication activation, most hits filed as activators; actives 1.8% (n = 340,000); AID 624297; further: % of control where 0% means no effect; nearly all actives have a fitted effect of over 55% in size
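First, 250 cells per well were seeded. Next, compound or vehicle (23 nL) was pinned in, plates sat 48 hr at 37 C. Finally Hoechst was added for 40 min before fluorescence scanning.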
KB-3-1 cytotox – KB-3-1 parental cell cytotoxicity | KB-3-1 viability, CellTiter-Glo ATP luminescence, 72 h | AID 1347075 | Potency, µM (doses to about 46.1 µM), actives largely listed as cytotoxic | actives 1.4% (n = 400,000); further: on the % scale 0 is the no-effect control and ±100 the full control effect; nearly all actives have a fitted effect of over 60% in size
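Cytotoxicity in the drug-sensitive parental line KB-3-1 was scored as loss of CellTiter-Glo luminescence following 72 h incubation with compound. Values come from curve fitting of normalized concentration-response data.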
VP16 counter – inhibits Gal4-VP16 luciferase reporter, ROR gamma counter-screen; Drosophila S2 Gal4-VP16 UAS-luciferase, luminescence, 20 h; Potency, µM (series often up to 53.6 µM), for inactives: at the highest dose activity, negative = inhibition, actives largely listed as inhibitors; actives 3.5% (n = 310,000);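 further: Gal4-VP16 expression switched on by copper sulfate through the metallothionein promoter; on the % scale 0 is the no-effect control and ±100 the full control effect; nearly all actives have a fitted effect of over 50% in size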
RORg inh – inhibitors of mouse ROR gamma transcriptional activity; P51450; Drosophila S2 Gal4-RORgamma UAS-luciferase reporter, 20 h; Potency, µM (doses to about 53.6 µM), for inactives: top-dose activity change, negative = inhibition, usual class: inhibitors; actives 5.4% (n = 310,000); further: on the % scale 0 is the no-effect control and ±100 the full control effect; nearly all actives have a fitted effect of over 60% in size
Target sequence (P51450 whole entry, looked up, the tested form may be a part): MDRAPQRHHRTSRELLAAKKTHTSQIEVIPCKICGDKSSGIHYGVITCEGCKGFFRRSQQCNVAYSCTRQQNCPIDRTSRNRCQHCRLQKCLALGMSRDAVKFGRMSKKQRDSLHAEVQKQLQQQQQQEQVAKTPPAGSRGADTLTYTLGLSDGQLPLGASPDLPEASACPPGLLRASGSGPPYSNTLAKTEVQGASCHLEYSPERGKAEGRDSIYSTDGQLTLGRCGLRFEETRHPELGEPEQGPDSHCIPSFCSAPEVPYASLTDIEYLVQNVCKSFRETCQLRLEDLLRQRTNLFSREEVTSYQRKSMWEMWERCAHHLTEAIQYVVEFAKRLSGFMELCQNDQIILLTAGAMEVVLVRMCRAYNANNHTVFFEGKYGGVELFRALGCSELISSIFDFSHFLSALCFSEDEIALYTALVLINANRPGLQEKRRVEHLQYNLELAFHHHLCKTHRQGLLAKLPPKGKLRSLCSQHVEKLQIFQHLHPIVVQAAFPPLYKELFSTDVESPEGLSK
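Using a luciferase readout, inhibitors were identified by reduced reporter activity in Drosophila cells coexpressing a copper-inducible Gal4–ROR gamma fusion and UAS-driven Photinus luciferase, incubated 20 hr after 700 uM copper sulfate.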
MCF10A rerep – inducers of DNA re-replication in MCF 10A breast cells; MCF 10A DNA re-replication, Hoechst nuclear intensity, 48 h; Potency, µM (highest dose often 46.1 µM), without a hit: at the top dose activity, positive = re-replication, most hits filed as activators; actives 2.9% (n = 350,000); AID 624296; further: % of control where 0% means no effect; nearly all actives have a fitted effect of over 50% in size
* hit, by the source's call; i = inactive; ? = inconclusive; . = no result shown; [ ] = remark or other dose. The call rests on the fitted dose curve; in most records, active means well fitted curve in the direction sought with a large enough effect; inconclusive means small, poorly fitted or top-dose-only effect, or another doubt; inactive means no such curve, though single readings can be large; an effect the other way counts as inactive or inconclusive. Potency means the concentration at half of the fitted maximal effect.

SMILES | KB-V1 cytotox | SW480 rerep | KB-3-1 cytotox | VP16 counter | RORg inh | MCF10A rerep
CC(=O)N1CCCC1c1nc2ccccc2n1Cc1c(F)cccc1Cl (centres undefined) | i | . | i | . | . | .
c1cncc(CN2CCN(c3cc(-c4cnc5ccccc5c4)nc4ccnn34)CC2)c1 | i | . | i | . | . | .
Cc1cccc(OCCCOc2cccc3cccnc23)c1C | i | ? | ? | ? | 13µM* | 23µM*
CN1CCN(C(=O)/C=C/c2ccc([N+](=O)[O-])o2)CC1 | i | 24% | i | ? | ? | 21µM*
CCSc1nnc(NS(=O)(=O)c2ccc(OC)cc2)s1 | ? | -58% | i | -3% | 4% | 0.73µM*
CN(C)c1ccc(N=Nc2ccccc2C(=O)OCC(=O)NC2CCCC2)cc1 | ? | 3% | i | -4% | ? | ?
CC(C)(C)NC(=O)[C@@H]1CC[C@@H]2[C@@H]3CC[C@@H]4NC(=O)C=C[C@@]4(C)[C@H]3CC[C@]21C | . | -10%[20.6 µM] | . | -20%[17 µM] | -30%[2.98 µM] | -2%[20.6 µM]
CCNC(=S)N/N=C/c1cccc(OCc2c(F)cccc2Cl)c1 | 21µM* | 1% | ? | 0.71µM* | 0.71µM* | ?
c1csc(-c2nc3ccccn3c2NC2CCCCC2)c1 | ? | -1% | i | -16% | 10µM* | ?
O=c1c(-c2ccc(Cl)cc2)nc2cnc(N3CCNCC3)nc2n1Cc1cccs1 | . | . | . | ? | -11% | .
COc1ccccc1CNC(=S)NCc1ccc(Cl)cc1 | i | -18% | i | 7.1µM* | 4µM* | 8%
O=C1[C@@H]2[C@H]3C(=CC[C@@H]2C(=O)N1Cc1ccccc1)C1(OCCCO1)[C@H]1O[C@@H]1[C@H]3O | . | . | . | -9%[10 µM] | 3%[10 µM] | .
CCOc1ccc(OCC)c(NC(=O)c2cnc3c(-c4ccccc4)c(C)nn3c2C)c1 | i | . | i | . | . | .
O=C(O)c1ccc(N/N=C/C=C/c2ccccc2)cc1 | i | -5% | i | 1.1µM* | 11µM* | 15µM*
CN1CC(c2ccccc2Cl)C2(COc3ccccc3C2=O)C12C(=O)Nc1ccccc12 (centres undefined) | ? | ? | ? | -3% | -11% | ?
CCN(CC(=O)NC(C)C)Cc1nc2sc3c(c2c(=O)[nH]1)CCC3 | ? | -4% | i | 4.5µM* | 1.1µM* | 15%
C=C1C(=O)[C@]23C[C@H]1CC[C@H]2[C@]1(C)[C@@H](OC(C)=O)CC[C@@](C)(C(=O)OC)[C@H]1C[C@@H]3OC(C)=O | i | . | ? | . | . | .
O=C(NCc1ccco1)c1cccn2c(=O)c3cc4ccccc4cc3nc12 | . | . | . | 11µM* | ? | .
COc1ccc(C2CC(c3c(O)cc(C)oc3=O)=NCCS2)c(OC)c1 (centres undefined) | 0.37µM* | ? | 0.29µM* | -8% | ? | 1.1µM*
COc1cccc(C(=O)NCCS(=O)(=O)N2CCC(C)CC2)c1 | 23µM* | -4% | i | . | . | 6%
Cc1noc(C)c1-c1ccc2ncnc(NC(C)c3ccccc3)c2c1 (centres undefined) | . | . | . | -11% | -81% | .
O=C(NCCCl)NNc1c(Cl)cc(Cl)cc1Cl | i | -3% | i | 3% | -29% | 2%
CCOC(=O)CSc1nc2ccccc2c(=O)n1Cc1ccco1 | i | 1% | i | 0% | 5% | -1%
COc1ccc2c(c1)c1c(c(=O)n(-c3ccccc3)c(=O)n1CC(=O)Nc1ccc(F)cc1)n2C | i | . | i | . | . | .
O=C(c1ccc(F)cc1)N1CCN=C1c1ccccc1 | i | 13µM* | i | -17% | 14% | ?
C#CCn1c(S(=O)(=O)Cc2ccccc2Cl)nc(-c2ccccc2)c1-c1ccccc1 | i | -4% | i | 0% | -2% | 7%
CC(=O)c1ccc(NC(=O)c2ccc(COc3ccccc3[N+](=O)[O-])o2)cc1 | 10µM* | 1% | ? | -4% | ? | 2%
